Results on 20 compounds are retold here after PubChem BioAssay (NCATS).

The subject of assay [1] is Zika virus NS2B-NS3 protease (unlinked complex). As to the kind of experiment: Primary screen GU Rhodamine qHTS for Zika virus inhibitors: Unlinked NS2B-NS3 protease assay (AID 1347159). Also: nearly all actives have a fitted effect of over 60% in size. Conditions: Recombinant ZIKV NS2B-NS3 protease, Rhodamine110 substrate fluorescence; series mostly up to 107 µM. In a few lines:
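Unlinked NS2B/NS3, 25 nM; Rhod110 peptide, 1.5 microM; compounds, up to 114 microM. Reaction run 15 min at RT in 10 mM Tris-HCl pH 8.0, 0.01% Tween 20; kinetic fluorescence change fitted with a 4-parameter Hill model.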
(In general: Quantitative high-throughput screening tests each substance at several concentrations.)

Assay [2] deals with Zika virus NS2B-NS3 protease (linked construct). As to the kind of experiment: Primary screen NINDS Rhodamine qHTS for Zika virus inhibitors (AID 1347160). Also: nearly all actives have a fitted effect of over 55% in size. Conditions: purified NS2B-NS3 protease, Rhodamine110 substrate fluorescence; series mostly up to 57.1 µM. In a few lines: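 Single-chain NS2B-NS3 protease, 25 nM, pH 8.0; compounds preincubated 15 min. Activity: Rhodamine110 release from 1.5 microM substrate over 15 min, room temperature, data fitted to 4-parameter Hill.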

SMILES strings stand for the structures. Inconclusive results are not listed. A number with no mark means an inactive call. Activity calls are given as the source filed them. Calls follow the shape of the dose curve; as a rule, active = well fitted inhibition curve with a large enough effect; inconclusive = small, poorly fitted or top-dose-only effect; inactive = no such curve, though single readings can be large or run the other way.
% is scaled to controls: 0 for no effect and ±100 for the full control effect.

Turning to `CN1CCc2cc3c(cc2C(=O)Cc2cc4c(cc2C1)OCO4)OCO3`, the Potency result in assay [1] and in assay [2] was “inactive” each time.
On to `CCOc1nc(NC(=O)Cc2cc(OC)ccc2OC)cc(N)c1C#N`, for which the Potency entry in assay [1] and in assay [2] was “inactive” each time.
Turning to `Cc1cc(C)c(S(=O)(=O)n2cc(C)cc2C)c(C)c1`, the Potency result in assay [1] and in assay [2] was “inactive” throughout.
In the case of `CCCN1CCC=C(c2cc(-c3ccc(C)cc3)no2)C1`, the Potency result in assay [1] and in assay [2] was “inactive” in each case.
As for `CC(C)(O)c1ccn2c(-c3ccc(F)c(-c4ccc(F)cc4C#N)c3)cnc2c1F`, the Potency entry in assay [1] and in assay [2] was “inactive” in each case.
In the case of `N#CC(CCCN1CCN(/N=C/c2cccnc2)CC1)(c1ccccc1)c1ccccc1`, the Potency result in assay [1] and in assay [2] was “inactive” throughout.
Take `O=c1[nH]cnc2c([C@@H]3N[C@H](CO)[C@@H](O)[C@H]3O)c[nH]c12`: the Potency result in assay [1] and in assay [2] was “inactive” each time.
Take `CC(C)n1nc(C#Cc2ccccc2)c2c(N)ncnc21`: the Potency entry in assay [1] and in assay [2] was “inactive” throughout.
As for `CC(=O)O[C@H]1CC(C)(C)CC2[C@]13CO[C@@]21CCC2[C@@]4(C)CC[C@H](O[C@@H]5OC[C@H](O[C@@H]6O[C@H](CO)[C@@H](O)[C@H](O)[C@H]6O[C@@H]6OC[C@@H](O[C@@H]7O[C@H](CO)[C@@H](O)[C@H](O)[C@H]7O)[C@H](O)[C@H]6O)[C@H](O)[C@H]5O[C@@H]5O[C@H](CO)[C@@H](O)[C@H](O)[C@H]5O)[C@@](C)(CO)C4CC[C@@]2(C)[C@]1(C)C[C@H]3O` (stereo not given in full), the activity change, negative = inhibition in assay [1] is 0.509% [at 19.1 µM]; in assay [2], -9.67% [at 10.7 µM].
`CCOc1cc(C(C)(C)C)ccc1C1=N[C@@](C)(c2ccc(Cl)cc2)[C@@](C)(c2ccc(Cl)cc2)N1C(=O)N1CCN(CC(=O)N2CCOCC2)CC1`: the Potency result in assay [1] and in assay [2] was “inactive” throughout.
Take `C#CCNCc1cc2cc(OCc3ccccc3)ccc2[nH]1`: the Potency entry in assay [1] and in assay [2] was “inactive” each time.
Turning to `NC(=O)CCCSc1nc(N)nc(-c2c(Cl)cc3c4c(cccc24)COC3)n1`, the Potency entry in assay [1] and in assay [2] was “inactive” each time.
For `O=C(NCC(=O)N1CCCC1)Nc1ccc2cnccc2c1`, the Potency result in assay [1] and in assay [2] was “inactive” throughout.
With `Cc1nc(C#Cc2ccnc(Cl)c2)c(C)n1-c1ccc(F)cc1`, the Potency entry in assay [1] and in assay [2] was “inactive” throughout.
For `COc1cc(OC)c2c(=O)[nH]c(-c3cc(C)c(OCCO)c(C)c3)nc2c1`, the Potency entry in assay [1] and in assay [2] was “inactive” in each case.
For `COc1ccccc1C(=O)Nc1cc2c(cc1N1CCCC1)n(C)c(=O)n2C`, the Potency entry in assay [1] and in assay [2] was “inactive” each time.
Consider `O=c1cc(OCc2ccc(F)cc2)ccn1-c1ccc(OCCN2CCCC2)cc1`, for which the Potency entry in assay [1] and in assay [2] was “inactive” each time.
For the compound `COc1ccc(CNc2nc(N(CCO)CCO)nc3c2ncn3C(C)C)cc1`, the Potency entry in assay [1] and in assay [2] was “inactive” throughout.
Regarding `CC(=O)OC1C(=O)C2C3OCC4=C3[C@@](C)(CC[C@@H]4O)CC[C@]2(C)[C@H]1C(C)C` (stereo not given in full), the Potency entry in assay [1] and in assay [2] was “inactive” each time.
Consider `COc1ccc(C2Oc3c(OC)cc(CCCO)cc3C2COC2OC(CO)C(O)C(O)C2O)cc1OC` (stereo not given), for which the Potency result in assay [1] and in assay [2] was “inactive” in each case.
